The list is not random: actives were taken first. Their share in the collection is about 4%.
Mtb UGM inh: inhibitors of M. tuberculosis UDP-galactopyranose mutase; P9WIQ1; purified UGM, fluorescence polarization probe displacement; 320,000 tested, 0.06% active; inhibition, % at 10 µM; AID 504406; in the data active = inhibition above about 10%, passing the limit was not always enough
Target sequence (P9WIQ1 whole entry, looked up): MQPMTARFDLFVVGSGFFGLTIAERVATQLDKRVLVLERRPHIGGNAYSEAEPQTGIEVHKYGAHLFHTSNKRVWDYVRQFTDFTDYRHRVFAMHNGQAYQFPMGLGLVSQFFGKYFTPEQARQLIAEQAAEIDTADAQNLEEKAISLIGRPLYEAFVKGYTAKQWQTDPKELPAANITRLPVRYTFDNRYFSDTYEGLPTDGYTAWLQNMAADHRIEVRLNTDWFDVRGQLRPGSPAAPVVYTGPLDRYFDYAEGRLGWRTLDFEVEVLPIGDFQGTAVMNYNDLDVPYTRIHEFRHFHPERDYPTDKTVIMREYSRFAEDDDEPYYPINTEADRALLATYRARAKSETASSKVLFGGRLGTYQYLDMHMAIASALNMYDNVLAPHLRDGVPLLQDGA
RecA intein inh: blocks M. tuberculosis RecA intein splicing. P9WHJ3. cell-free RecA intein splicing, fluorescence. inhibition, % (test concentration not listed). 290,000 tested, 0.75% active. AID 2221; in the data active = inhibition above about 30%
Rv3671c inh: inhibitors of M. tuberculosis serine protease Rv3671c; P9WHR9; inhibition, % at 5.96 µM; 320,000 tested, 0.048% active; AID 2606; in the data active = inhibition above about 38%;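 also: extracellular domain of Rv3671c used as enzyme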
GDH-TPI counter-1: inhibits GDH-TPI coupling enzymes, artifact for Mtb FBA screen; AID 588335; inhibition, % at 4.8 µM; GDH-TPI coupled enzyme counterscreen, NADH absorbance; 360,000 tested, 1.2% active; in the data active = inhibition above about 30%
Mtb FBA inh: Mtb fructose-bisphosphate aldolase inhibition. P9WQA3. purified M. tuberculosis FBA, fluorescence read-out. inhibition, % at 1 µM. 360,000 tested, 2.3% active
Mtb betalactam: beta-lactam sensitization of Mtb H37Rv; M. tuberculosis H37Rv growth with meropenem, percent inhibition; AID 434955; inhibition, % at 25 µM; 330,000 tested, 0.27% active; call rule not given here;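 also: growth measured after seven days incubation then overnight dye step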
Mtb FBA confirm: confirmation of M. tuberculosis fructose-bisphosphate aldolase inhibitors; shares compounds with Mtb FBA inh; purified M. tuberculosis FBA, fluorescence read-out; 5,600 tested, 78% active; inhibition, % at 1 µM
GDH-TPI counter-2: counter-screen for M. tuberculosis FBA inhibitors: GDH-TPI coupled enzyme inhibition. shares compounds with Mtb FBA inh. GDH-TPI coupled enzyme counterscreen, fluorescence. inhibition, % at 1 µM. 5,600 tested, 81% active. AID 652141; in the data active = inhibition above about 10%
GDH-TPI DR: counter-screen for M. tuberculosis FBA inhibitors: GDH-TPI dose response; shares compounds with Mtb FBA inh; GDH-TPI coupled enzyme assay, fluorescence, artifact counterscreen; IC50, µM; 170 tested, 79% active; AID 652145; call rule not given here
Of the large screens only hits and unclear results are named; the others gave an inactive call (follow-up assays come after a bar, where shown). Rule as the data show it, unless noted: active = inhibition above about 27%; inactive = the rest.

O=C(COc1ccc2c3c(c(=O)oc2c1)CCC3)Nc1ccc(CN2CCOCC2)cc1	none
C[n+]1ccccc1/C=C/c1ccc(C#N)cc1	none
O=c1nc2ccc(Cl)cn2c2ccc(S(=O)(=O)N3CCCCC3)cc12	Mtb FBA inh 59.6 | Mtb FBA confirm inactive | GDH-TPI counter-2 inactive
CC(=O)NC(C)(c1ccccc1)c1nc(-c2cccc(C#N)c2)cs1 (stereo not given)	none (no result: Mtb UGM inh, RecA intein inh, Rv3671c inh, Mtb betalactam)
FC(F)(F)c1cccc(Nc2cc(-c3ccccc3)nc3ncnn23)c1	none
Cc1ccc2nc(-c3ccc(C#N)cc3)c(Cc3ccccn3)n2c1	Mtb FBA inh 60.9 (no result: Mtb UGM inh, RecA intein inh, Rv3671c inh, GDH-TPI counter-1, Mtb betalactam) | Mtb FBA confirm 146.5 | GDH-TPI counter-2 93.8
Cc1ccc(-c2nc3ccccc3n3nnnc23)cc1	none (no result: Mtb UGM inh, Rv3671c inh, Mtb betalactam)
COc1ccc(-c2ccnc3c(Br)c(C)nn23)cc1	none (no result: RecA intein inh)
C/C(=N\N=C(N)N)c1ccc(Cl)cc1Cl	Mtb FBA inh 28 | Mtb FBA confirm 29 | GDH-TPI counter-2 17
COc1ccc(-c2[nH]nc3oc(=O)cc(C)c23)cc1	Mtb FBA inh 43.0 | Mtb FBA confirm inactive | GDH-TPI counter-2 inactive | GDH-TPI DR 3.35
CCOc1ccc(C(C(=O)NCC2CCCO2)N(C(=O)c2snc(C(N)=O)c2N)c2ccccc2F)cc1 (stereo not given)	Mtb FBA inh 52.7 | Mtb FBA confirm 61.7 | GDH-TPI counter-2 50.5
CCCCC1(C)OC(=O)C(=Cc2c[nH]c3ccccc23)C(=O)O1 (stereo not given)	none
CC1(C)Cc2c(c(=S)nc(-c3ccccc3)n2Cc2cccnc2)CO1	none
Cc1cc(C)cc(C(=O)N2CCC3(CC2)NCCc2[nH]cnc23)c1	none
Cc1c(NC(=O)CSC(=S)N2CCCC2)c(=O)n(-c2ccccc2)n1C	none (no result: Mtb UGM inh)
CCOc1cc(C(=O)N/N=C/c2cn(-c3ccccc3)nc2-c2cc3ccccc3o2)cc(OCC)c1OCC	none (no result: Mtb UGM inh, RecA intein inh, Rv3671c inh, Mtb betalactam)
CCCC(C(=O)Nc1ccc2c(C)cc(=O)oc2c1)c1ccccc1 (stereo not given)	Mtb FBA inh 28 | Mtb FBA confirm inactive | GDH-TPI counter-2 inactive | GDH-TPI DR 2.8
O=c1cc(Nc2ccc3c(c2)OCCO3)[nH]c(=O)n1-c1ccc(Cl)cc1	Mtb FBA inh 33 | Mtb FBA confirm 78 | GDH-TPI counter-2 69
CCCn1nc2cc(C(=O)NCC34CC5CC(CC(C5)C3)C4)ccc2c1OCC	Mtb FBA inh 29 | Mtb FBA confirm inactive | GDH-TPI counter-2 inactive
O=C(NCc1ccc(Cl)c(Cl)c1)C1CCCC1	none (no result: RecA intein inh)
COc1ccccc1-c1noc2c1C(=O)N(C(=O)OC(C)(C)C)CC2	none (no result: Mtb UGM inh, RecA intein inh, Rv3671c inh, Mtb betalactam)
CCOc1cc(C(=O)OC(C(=O)NC(=O)NC)c2ccccc2)ccc1OCC(=O)N1CCOCC1 (stereo not given)	none (no result: RecA intein inh)
COc1ccc(C(C)(NC(C)=O)c2nc(-c3cccc4cccnc34)cs2)cc1 (stereo not given)	none (no result: Mtb UGM inh, RecA intein inh, Rv3671c inh, Mtb betalactam)
Cc1cc(NC(=O)CSCC(=O)Nc2nc3ccccc3[nH]2)no1	none (no result: RecA intein inh)
CCN(CC)CCN(Cc1cc2cc3c(cc2[nH]c1=O)OCO3)C(=S)NCC1CCCO1 (stereo not given)	Mtb FBA inh 56 | Mtb FBA confirm 95 | GDH-TPI counter-2 70
CCN(CC)CCn1c(SCC(=O)Nc2ccc(F)cc2)nc2c(sc3ccccc32)c1=O	none (no result: GDH-TPI counter-1, Mtb FBA inh)
CCN(CC)CCN(Cc1cc2cc3c(cc2[nH]c1=O)OCCO3)C(=S)NCC1CCCO1 (stereo not given)	none
COc1ccc(O)c(C(=O)CC(=O)c2ccc(F)cc2)c1	Mtb FBA inh 81 | Mtb FBA confirm 79 | GDH-TPI counter-2 52
CCCCNc1c(-c2ccc(OC)c(SC(C)CC)c2)nc2ccc(C)cn12 (stereo not given)	Mtb FBA inh 41 (no result: RecA intein inh) | Mtb FBA confirm 74 | GDH-TPI counter-2 87
C=CCNC(=O)c1cc(-c2ccncc2)nc2c(C)cc(C)cc12	Mtb FBA inh 60.0 | Mtb FBA confirm 151.7 | GDH-TPI counter-2 129.8
O=C(O)Cn1c(-c2ccccc2)cc2ccccc21	Mtb FBA inh 47 | Mtb FBA confirm 104 | GDH-TPI counter-2 95
CC/C=C(\NC(C)=O)c1ccccc1	none (no result: RecA intein inh)
Cc1ccc(S(=O)(=O)Nc2c(C)cc(C)nc2Cl)cc1	none
O=C(CN1CCOCC1)N/N=C/c1ccccc1	none
Cc1ccccc1N(C(=O)c1snc(C(N)=O)c1N)C(C(=O)NC1CCCC1)c1ccco1 (stereo not given)	Mtb FBA inh 37.0 (no result: Mtb UGM inh, Rv3671c inh, Mtb betalactam) | Mtb FBA confirm 134.0 | GDH-TPI counter-2 98.4
Cc1cc(C)c2nc(-c3ccccn3)cc(C(=O)Nc3cc(C)on3)c2c1	none (no result: RecA intein inh)
COc1cc2[nH]c(=S)nc(NCC3CCCO3)c2cc1OC (stereo not given)	Mtb FBA inh 75 | Mtb FBA confirm 83 | GDH-TPI counter-2 61
COC(=O)c1ccccc1NC(=O)/C=N/O	none
CCCOc1ccc(/C=N/NC(=S)Nc2ccccc2[N+](=O)[O-])c(O)c1	none (no result: GDH-TPI counter-1, Mtb FBA inh)
O=S(=O)(c1ccccc1)N1N=C(c2ccccc2)CC1c1ccccc1F (stereo not given)	none
CN1CCN(NC(=O)c2cc(-c3ccc(Cl)s3)nc3ccccc23)CC1	Mtb FBA inh 73 (no result: RecA intein inh) | Mtb FBA confirm 65 | GDH-TPI counter-2 42
Cc1c(CC(=O)N2CCN(C(=O)C3COc4ccccc4O3)CC2)c(=O)oc2cc(O)c(Cl)cc12 (stereo not given)	none (no result: Mtb FBA inh)
O=C(NC1CC1)c1cccc(Nc2ccc(-c3ccc4c(c3)OCCO4)nn2)c1	none
COc1ccc(-c2ccc3c(c2)CN(C(=O)NC2CCCCC2)Cc2cnnn2-3)cc1	Mtb FBA inh 86 (no result: Mtb UGM inh, RecA intein inh, Rv3671c inh, GDH-TPI counter-1, Mtb betalactam) | Mtb FBA confirm 52 | GDH-TPI counter-2 41
NC(=O)c1ncn([C@@H]2O[C@H](CNCc3ccc(-c4cc(C(F)(F)F)ccc4Cl)o3)[C@@H](O)[C@H]2O)n1	none (no result: Mtb UGM inh, RecA intein inh, Rv3671c inh, Mtb betalactam)
Cc1cccn2c(=O)c3cc(C(=O)NCCCN4CCCC4=O)n(C)c3nc12	Mtb FBA inh 108 | Mtb FBA confirm inactive | GDH-TPI counter-2 inactive
Cc1ccc(S(=O)(=O)N2CCC(C(=O)OCCOc3cccc(C)c3)CC2)cc1	none (no result: RecA intein inh)
COc1cc2[nH]c(C(=O)NCC3CCCO3)cc2c(OC)c1OC (stereo not given)	Mtb FBA inh 32 | Mtb FBA confirm active | GDH-TPI counter-2 active
CCc1noc(C)c1C(=O)Oc1ccc(N(C)S(=O)(=O)c2ccccc2)cc1	none
N#CC(C#N)=C1NC(N)=C(C#N)C(c2ccccc2)=C1C#N	GDH-TPI counter-1 33, Mtb FBA inh 71 | Mtb FBA confirm 86 | GDH-TPI counter-2 74
